Source: PubChem BioAssay (Tox21)
Records with an inconclusive call do not appear. Entries that show only a call come without a potency. The source made the active and inactive calls. Calls follow the shape of the dose curve; as a rule, active = well fitted cell-killing curve with a large enough effect in the repeat runs; inconclusive = weak or mixed curves, or effect the other way; inactive = flat fitted curve, though single readings scatter.

Columns and labels:
[1] = cAMP Responsive Elements (CRE) small molecule antagonists, cell-based qHTS assay: qHTS cell viability counter screen (AID 2060913); conditions: CRE-bla HEK293T viability, CellTiter-Glo luminescence, 5 h; series mostly up to 92.4 µM; also: nearly all actives have a fitted effect of over 40% in size
Method in brief: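 Steps: cells plated and held 18 hrs at 37 C/5% CO2; compounds and NKH477 (0.25 uM final) added; 3 hrs incubation; reporter substrate read; CellTiter-Glo added to measure cytotoxicity by luminescence.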

[2] = cAMP Responsive Elements (CRE) small molecule agonists, cell-based qHTS assay: qHTS cell viability counter screen (AID 2060914); conditions: CRE-bla HEK293T viability, CellTiter-Glo luminescence, 5 h; series mostly up to 92.4 µM;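 also: viability read after 3 h of compound exposure; nearly all actives have a fitted effect of over 50% in size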
Method in brief: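 Cytotoxicity counter screen multiplexed with the CRE-bla reporter assay in HEK 293T cells: 3 h compound exposure at 37 °C, followed by CellTiter-Glo luminescence measured in the same wells.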

Row | Compound | Potency [1] | Potency [2]
1 | CC(C)(O)C(Cl)(Cl)Cl | inactive | inactive
2 | CCOP(=S)(OCC)Oc1cc(C)nc(C(C)C)n1 | inactive | inactive
3 | c1ccc(N2CCNCC2)cc1 | – | inactive
